{"source": "PubChem BioAssay AID1085", "about": "(Emory University Molecular Libraries Screening Center, 2008)", "note": "Hit rate of the full screen: of about 220,000 compounds, about 930 (0.42%) were called active. Shown is part of a subset that was picked to be rich in actives. Unmarked numbers belong to inactive results. No stated cut-off is given here; in the data, active means inhibition above about 50%; inactive means the rest."}
{"molecular_target": "Glycoprotein 42 (Epstein-Barr virus (strain AG876)) (UniProt Q1HVG2)", "sequence (Q1HVG2 whole entry, looked up)": "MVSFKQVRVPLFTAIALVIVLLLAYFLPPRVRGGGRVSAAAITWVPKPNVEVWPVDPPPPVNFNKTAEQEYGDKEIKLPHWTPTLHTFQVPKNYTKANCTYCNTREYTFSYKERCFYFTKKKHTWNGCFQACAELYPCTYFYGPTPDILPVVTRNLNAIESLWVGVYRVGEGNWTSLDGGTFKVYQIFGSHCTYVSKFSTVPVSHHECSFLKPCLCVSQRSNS", "assay": "Epstein-Barr virus gp42 inhibitors, primary screen, biochemical, uHTS, fluorescence polarization (AID 1085)", "conditions": "Fluorescence polarization binding assay, mP read-out; active compounds read high; tested at 21.74 µM"}
{"smiles": "O=C1NC(=O)N(c2ccccc2)C(=O)/C1=C/c1ccc([N+](=O)[O-])s1", "inhibition": "-9.65%"}
{"smiles": "CN(C)CC1Oc2ccccc2OC1(O)c1ccccc1", "note": "(stereo not given)", "inhibition": "-12%"}
{"smiles": "O=C1NC(=O)N(c2ccc(F)cc2)C(=O)/C1=C/c1ccc2c(c1)CCCN2Cc1ccccc1", "inhibition": "187% (active)"}
{"smiles": "O=c1[nH]c(=O)n(CCc2ccccc2)c(O)c1/C=N/N1CCOCC1", "inhibition": "-16.8%"}
{"smiles": "Cc1cccc(N2C(=O)NC(=O)/C(=C\\c3cnn(-c4ccccc4)c3)C2=O)c1", "inhibition": "-3.6%"}
